Activity calls are given as the source filed them.

The nature of assay [1]: compound effects on lung adenocarcinoma cell viability – A549, calcein-AM fluorescence, 48 h, basal, profiling panel (AID 1162). To be noted: higher = more signal.
Assay [2] is described as follows: compound effects on differentiated 3T3-L1 adipocyte viability – cell-based, 3T3-L1 adipocytes, calcein-AM fluorescence, 48 h, basal, profiling panel (AID 1163). To be noted: 3T3-L1 adipocytes viability, higher = more signal.
The nature of assay [3]: compound effects on hepatocellular carcinoma cell viability – HepG2, calcein-AM fluorescence, 48 h, basal, profiling panel (AID 1164). To be noted: higher = more signal.
Assay [4] can be described thus: compound effects on multiple myeloma cell viability – MM1S, calcein-AM fluorescence, 48 h, basal, profiling panel (AID 1165). Conditions: higher = more signal.
Assay [5] can be described thus: calcein-AM signal in unstimulated myeloma cells – cell-based, calcein-AM fluorescence, 48 h, PK04 Diversity Set, profiling panel (AID 1166).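 Further: cells grown under basal conditions without added stimulus.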 To be noted: RPMI8226 myeloma viability, higher = more signal.
Assay [6] in a line: JC-1 mitochondrial signal, unstimulated HepG2 cells – cell-based, JC-1 fluorescence, 24 h, 100 nL compound, profiling panel (AID 1167). To be noted: HepG2 mitochondrial potential, higher = more signal.
Assay [7] in a line: JC-1 mitochondrial signal, unstimulated adipocytes – cell-based, JC-1 fluorescence, 3T3-L1 adipocytes, 24 h, 100 nL compound, profiling panel (AID 1168). To be noted: JC-1 mitochondrial fluorescence, higher = more signal, called active from +8 up or from −8 down.
Assay [8] is described as follows: JC-1 mitochondrial signal, unstimulated myeloma cells – cell-based, JC-1 fluorescence, RPMI8226, 24 h, 100 nL compound, profiling panel (AID 1169). To be noted: JC-1 mitochondrial potential fluorescence, higher = more signal.
The nature of assay [9]: JC-1 mitochondrial signal, unstimulated MM1S myeloma – cell-based, JC-1 fluorescence, 24 h, 100 nL compound, profiling panel (AID 1170). Conditions: MM1S mitochondrial potential, higher = more signal.
Assay [10] in a line: resazurin metabolic signal in A549 cells – cell-based, resazurin fluorescence, 24 h, PK04 Diversity Set, profiling panel (AID 1171). To be noted: A549 viability, higher = more signal, called active from +8 up or from −8 down. A general note: Alamar Blue is a resazurin reagent that responds to reducing activity.
Further: test concentration not given here.

As for `COC(=O)C(CC#Cc1ccc2c(c1)[C@]1(C(=O)N2)[C@H](C(=O)N2CCN(c3ncccn3)CC2)[C@H]2C(=O)O[C@H](c3ccccc3)[C@H](c3ccccc3)N2[C@@H]1c1ccc(O)cc1)C(=O)OC`, the z-score in assay [1] is 0.489; in assay [2] it was -0.569; in assay [3] it was 1.24; in [4], 0.142; in assay [5], -2.03; in [6], -0.921. Besides, the z-score was 0.00989 (inactive) in [7], -1.09 in [8], -0.205 in [9] and -0.423 (inactive) in assay [10].
For the compound `C=CCNC(=O)[C@H]1[C@@H]2C(=O)O[C@@H](c3ccccc3)[C@@H](c3ccccc3)N2[C@@H](c2ccc(O)cc2)[C@]12C(=O)N(C(=O)OCCOC)c1ccc(C#Cc3ccc(OC)cc3)cc12`, the z-score in assay [1] is -0.98; in assay [2], -1.44; in assay [3], 0.147; in [4], -1.26; in assay [5] it was -1.2; in assay [6], -1.62. Also, the z-score in [7] is 0.202 (inactive); in assay [8], -0.625; in [9], -0.804; in assay [10], -0.0733 (inactive).
As to `C=C(COC)C(=O)CC[C@H](OC(C)=O)c1ccccc1OCCO`, the z-score in [1] was 0.0878; in assay [2], 2.22; in assay [3] it was -0.699; in [4], -3.39; in assay [5] it was -1.97; in assay [6], 1.61. The z-score in assay [7] is 0.862 (inactive); in [8], -0.699; in assay [9], -1.18; in assay [10] it was -0.164 (inactive).
Regarding `CC(C)(C)OC(=O)CC[C@@]1(C(N)=O)N=C(c2ccc(OCCCO)cc2)O[C@@H]1c1ccccc1CN=[N+]=[N-]`, the z-score in assay [1] was 0.105; in assay [2], -0.288; in assay [3], 0.886; in assay [4], 0.0855; in [5] it was 0.116; in assay [6], -1.08. The z-score in [7] is -0.216 (inactive); in assay [8] it was 0.698; in [9] it was -0.829; in [10], 0.112 (inactive).
As for `O=C1NC(=O)C2C1C=CC(C(O)C(O)CO)N2Nc1ccccn1` (stereo not given), the z-score in assay [1] is 0.159; in assay [2], -0.28; in assay [3], 2.19; in [4], 0.434; in [5] it was 0.476; in assay [6], 0.361. Moreover, the z-score in assay [7] was 0.117 (inactive); in assay [8] it was -0.627; in [9], 0.123; in assay [10], -1.65 (inactive).
On to `C=C(COC)/C(=C/C[C@@H](OC(C)=O)c1cccc(OCCO)c1)c1cnc2ccccc2c1`, for which the z-score was 0.37 in [1]; 1.35 in assay [2]; -0.705 in [3]; -0.588 in [4]; -0.461 in assay [5]; 0.902 in assay [6]. Further, the z-score is -0.0217 (inactive) in [7], 0.0629 in assay [8], 0.627 in assay [9] and -0.736 (inactive) in assay [10].
As for `COc1ccc(C(O)C2C=CC3C(=O)N(c4ccccc4)C(=O)C3N2Nc2ccccc2F)c2ccccc12` (stereo not given), the z-score in [1] was 0.23; in assay [2], -0.229; in assay [3], -0.737; in assay [4] it was -1.91; in assay [5], -1.61; in [6], -1.78. For the same compound, the z-score in [7] was 0.385 (inactive); in assay [8], -0.172; in [9], -0.754; in assay [10], 0.473 (inactive).
On to `[N-]=[N+]=NCc1ccccc1C[C@@]1(C(=O)NCCN2CCOCC2)N=C(c2ccc(OCCCO)cc2)O[C@@H]1c1ccccc1`, for which the z-score in assay [1] was 0.0171; in assay [2] it was -0.221; in [3] it was -1.04; in [4], -2.72; in assay [5], -1.99; in assay [6], -0.3. The z-score was 0.556 (inactive) in assay [7], -1.18 in [8], -0.956 in assay [9] and -0.112 (inactive) in assay [10].
Regarding `COc1cc2c(cc1OC)CN(C(=O)[C@@H]1[C@H]3C(=O)O[C@H](c4ccccc4)[C@H](c4ccccc4)N3[C@H](c3ccc(O)cc3)[C@@]13C(=O)Nc1ccc(C#CC4=CCCCC4)cc13)CC2`, the z-score in assay [1] was 0.434; in assay [2] it was 0.641; in assay [3], 0.618; in [4], -0.126; in assay [5], -1.58; in assay [6] it was -0.948. For the same compound, the z-score was 0.165 (inactive) in assay [7], -0.733 in assay [8], 0.328 in assay [9] and 0.175 (inactive) in assay [10].
`CCCNC(=O)[C@@]1(Sc2ccc(C)cc2)CC(=O)N(Cc2cc(C(F)(F)F)cc(C(F)(F)F)c2)[C@@H]1c1ccc(CO)cc1`: the z-score in assay [1] was -0.259; in assay [2], 1.2; in [3], -0.609; in assay [4], -0.254; in assay [5], -0.312; in assay [6], -0.537. Further, the z-score in assay [7] is 0.196 (inactive); in assay [8], 0.293; in [9], -0.765; in assay [10], 0.149 (inactive).
Take `COC(=O)C(CC#Cc1ccc2c(c1)[C@]1(C(=O)N2)[C@H](C(=O)N2CCCCCCC2)[C@H]2C(=O)O[C@H](c3ccccc3)[C@H](c3ccccc3)N2[C@@H]1c1ccc(OCCO)cc1)C(=O)OC`: the z-score in [1] is -0.369; in assay [2] it was 0.231; in [3], 0.0259; in [4] it was -0.236; in [5], 0.164; in assay [6], -0.738. The z-score in [7] is -2.32 (inactive); in [8] it was -1.04; in assay [9], -1.44; in assay [10], 1.29 (inactive).
For `CC(C)c1ccc(NN2C(C(O)c3ccccc3)C=CC3C(=O)N(c4ccccc4)C(=O)C32)cc1` (stereo not given), the z-score was 1.53 in assay [1]; -1.6 in [2]; 1.22 in assay [3]; -0.168 in assay [4]; 0.159 in assay [5]; -1.13 in [6]. Moreover, the z-score is 0.821 (inactive) in assay [7], -0.197 in assay [8], -0.906 in assay [9] and 0.235 (inactive) in assay [10].
`[N-]=[N+]=NCc1ccccc1C[C@@]1(C(N)=O)N=C(c2ccc(OCCCO)cc2)O[C@@H]1c1ccccc1N=[N+]=[N-]`: the z-score in assay [1] was -0.908; in assay [2] it was -0.278; in assay [3] it was -0.705; in assay [4] it was -3; in assay [5], -3.1; in assay [6] it was -1.07. Moreover, the z-score is -0.71 (inactive) in assay [7], -1.08 in assay [8], -0.62 in [9] and -0.583 (inactive) in assay [10].
Regarding `O=C1O[C@H](c2ccccc2)[C@H](c2ccccc2)N2[C@H]1[C@@H](C(=O)O)[C@]1(C(=O)Nc3ccccc31)[C@H]2c1ccc(OCCO)cc1`, the z-score in assay [1] was -0.29; in assay [2] it was 1.11; in assay [3] it was -0.119; in assay [4], 0.338; in assay [5], -2.44; in assay [6], -0.706. Besides, the z-score is 0.254 (inactive) in assay [7], -0.295 in [8], 0.0484 in [9] and 0.683 (inactive) in [10].
For `C=CCNC(=O)[C@H]1[C@@H]2C(=O)O[C@@H](c3ccccc3)[C@@H](c3ccccc3)N2[C@@H](c2ccc(O)cc2)[C@]12C(=O)Nc1ccccc12`, the z-score in [1] is 1.94; in assay [2] it was 0.816; in assay [3], 1.51; in [4], -0.0148; in [5] it was -0.836; in [6], -0.948. Moreover, the z-score in assay [7] was -0.586 (inactive); in assay [8], 0.105; in assay [9], 0.24; in assay [10], 0.552 (inactive).
With `CCOC(=O)C[C@H]1[C@H](OC(=O)Cc2ccc3c(c2)OCO3)[C@@H](NC(=O)CC(C)C)c2cc(OCCCO)ccc2N1C(=O)c1ccc2ccccc2n1`, the z-score in assay [1] was 0.415; in assay [2] it was 1.37; in assay [3], -0.236; in [4], 0.383; in assay [5], -0.577; in assay [6] it was 0.218. The z-score in assay [7] was 0.0499 (inactive); in [8], 0.01; in assay [9], -0.659; in assay [10], 0.194 (inactive).
